# From PubChem BioAssay (NCATS)
# Results filed as inconclusive are left out. A call without a number means that no potency is given here. Values without a mark were called inactive. Calls of active or inactive are those of the source. Calls follow the shape of the dose curve; as a rule, active = well fitted inhibition curve with a large enough effect; inconclusive = small, poorly fitted or top-dose-only effect; inactive = flat fitted curve, though single readings scatter.
# Assays:
# [1] = qHTS profiling for inhibitors of Plasmodium falciparum proliferation (AID 504749); also: nearly all actives have a fitted effect of over 60% in size; conditions: P. falciparum in erythrocytes, SYBR Green DNA, 72 h
# Procedure, shortened: (§1)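 P. falciparum-infected erythrocytes (0.3% parasitemia, 2.5% hematocrit) incubated with compound 72 h at 37 C, 5% CO2. Parasite DNA detected by SYBR Green after lysis, overnight at room temperature; normalised to 0.29 uM artemisinin and DMSO.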
# 3D7 = assay: as above; conditions: P. falciparum in erythrocytes, SYBR Green DNA, 72 h; series mostly up to 28.7 µM
# Procedure, shortened: as §1
# AA1029 = assay: as above; conditions: P. falciparum in erythrocytes, SYBR Green DNA, 72 h; series mostly up to 28.7 µM
# Procedure, shortened: as §1
# AS120 = assay: as above; conditions: P. falciparum in erythrocytes, SYBR Green DNA, 72 h; series mostly up to 28.7 µM
# Procedure, shortened: as §1
# ATS189 = assay: as above; conditions: P. falciparum in erythrocytes, SYBR Green DNA, 72 h; series mostly up to 28.7 µM
# Procedure, shortened: as §1
# ATS95 = assay: as above; conditions: P. falciparum in erythrocytes, SYBR Green DNA, 72 h; series mostly up to 28.7 µM
# Procedure, shortened: as §1
# C2A = assay: as above; conditions: P. falciparum in erythrocytes, SYBR Green DNA, 72 h; series mostly up to 28.7 µM
# Procedure, shortened: as §1
# CP185 = assay: as above; conditions: P. falciparum in erythrocytes, SYBR Green DNA, 72 h; series mostly up to 28.7 µM
# Procedure, shortened: as §1
# CP191 = assay: as above; conditions: P. falciparum in erythrocytes, SYBR Green DNA, 72 h; series mostly up to 28.7 µM
# Procedure, shortened: as §1
# CP192 = assay: as above; conditions: P. falciparum in erythrocytes, SYBR Green DNA, 72 h; series mostly up to 28.7 µM
# Procedure, shortened: as §1
# CP194 = assay: as above; conditions: P. falciparum in erythrocytes, SYBR Green DNA, 72 h; series mostly up to 28.7 µM
# Procedure, shortened: as §1
# CP201 = assay: as above; conditions: P. falciparum in erythrocytes, SYBR Green DNA, 72 h; series mostly up to 28.7 µM
# Procedure, shortened: as §1
# CP203 = assay: as above; conditions: P. falciparum in erythrocytes, SYBR Green DNA, 72 h; series mostly up to 28.7 µM
# Procedure, shortened: as §1
# CP211 = assay: as above; conditions: P. falciparum in erythrocytes, SYBR Green DNA, 72 h; series mostly up to 28.7 µM
# Procedure, shortened: as §1
# CP215 = assay: as above; conditions: P. falciparum in erythrocytes, SYBR Green DNA, 72 h; series mostly up to 28.7 µM
# Procedure, shortened: as §1
# CP217 = assay: as above; conditions: P. falciparum in erythrocytes, SYBR Green DNA, 72 h; series mostly up to 28.7 µM
# Procedure, shortened: as §1
# CP237 = assay: as above; conditions: P. falciparum in erythrocytes, SYBR Green DNA, 72 h; series mostly up to 28.7 µM
# Procedure, shortened: as §1
# CP238 = assay: as above; conditions: P. falciparum in erythrocytes, SYBR Green DNA, 72 h; series mostly up to 28.7 µM
# Procedure, shortened: as §1
# 7G8 = assay: as above; conditions: P. falciparum in erythrocytes, SYBR Green DNA, 72 h; series mostly up to 28.7 µM
# Procedure, shortened: as §1
# [2] = at 28.7 µM (top of the series), parasite line A
# [3] = at 28.7 µM (top of the series), parasite line B
# Potency is read from the fitted curve at half-maximal effect.
structure (smiles),measurement,setting,value
O=C(Oc1cccc2cccnc12)c1ccccc1,"activity, negative = inhibition",[1]; [2],5.84%
same,"activity, negative = inhibition",[1]; [3],-15.2%
same,Potency,3D7,inactive
same,Potency,AA1029,inactive
same,Potency,AS120,inactive
same,Potency,ATS189,inactive
same,Potency,ATS95,inactive
same,Potency,C2A,inactive
same,Potency,CP185,inactive
same,Potency,CP191,inactive
same,Potency,CP192,inactive
same,Potency,CP194,inactive
same,Potency,CP201,inactive
same,Potency,CP203,inactive
same,Potency,CP211,inactive
same,Potency,CP215,inactive
same,Potency,CP217,inactive
same,Potency,CP237,inactive
same,Potency,CP238,inactive
C#C[C@]1(OC(C)=O)CC[C@H]2[C@@H]3CCC4=C/C(=N/O)CC[C@@H]4[C@H]3CC[C@@]21CC,"activity, negative = inhibition",[1]; [2],-6.98%
same,"activity, negative = inhibition",[1]; [3],-15.6%
same,Potency,3D7,inactive
same,Potency,AA1029,inactive
same,Potency,AS120,inactive
same,Potency,ATS189,inactive
same,Potency,ATS95,inactive
same,Potency,C2A,inactive
same,Potency,CP185,inactive
same,Potency,CP191,inactive
same,Potency,CP194,inactive
same,Potency,CP201,inactive
same,Potency,CP203,inactive
same,Potency,CP211,inactive
same,Potency,CP215,inactive
same,Potency,CP217,inactive
same,Potency,CP237,inactive
same,Potency,CP238,inactive
COc1ccc(C(=O)c2ccccc2)c(O)c1,"activity, negative = inhibition",[1]; [2],-10.8%
same,"activity, negative = inhibition",[1]; [3],10.2%
same,Potency,7G8,10 µM (active)
same,Potency,AA1029,inactive
same,Potency,AS120,inactive
same,Potency,ATS95,inactive
same,Potency,C2A,inactive
same,Potency,CP185,inactive
same,Potency,CP192,inactive
same,Potency,CP194,inactive
same,Potency,CP201,inactive
same,Potency,CP203,inactive
same,Potency,CP211,inactive
same,Potency,CP215,inactive
same,Potency,CP217,inactive
same,Potency,CP237,inactive
same,Potency,CP238,inactive
CCC(CC)(CC(=O)Nc1cccc(/C=C/c2nc(C3CCC3)cs2)c1)C(=O)O,"activity, negative = inhibition",[1]; [2],-2.66%
same,"activity, negative = inhibition",[1]; [3],-0.894%
same,Potency,3D7,inactive
same,Potency,AA1029,inactive
same,Potency,AS120,inactive
same,Potency,ATS189,inactive
same,Potency,ATS95,inactive
same,Potency,C2A,inactive
same,Potency,CP185,inactive
same,Potency,CP191,inactive
same,Potency,CP192,inactive
same,Potency,CP194,inactive
same,Potency,CP201,inactive
same,Potency,CP203,inactive
same,Potency,CP211,inactive
same,Potency,CP215,inactive
same,Potency,CP217,inactive
same,Potency,CP237,inactive
same,Potency,CP238,inactive
CCOC(=O)Nc1ccc2c(c1)N(C(=O)CCN1CCOCC1)c1ccccc1S2,"activity, negative = inhibition","[1]; at 12.8 µM (top of the series), parasite line A",5.76%
same,"activity, negative = inhibition","[1]; at 12.8 µM (top of the series), parasite line B",22.5%
same,Potency,3D7,inactive
same,Potency,AA1029,inactive
same,Potency,AS120,inactive
same,Potency,ATS189,inactive
same,Potency,ATS95,inactive
same,Potency,C2A,inactive
same,Potency,CP185,inactive
same,Potency,CP192,inactive
same,Potency,CP194,inactive
same,Potency,CP201,inactive
same,Potency,CP203,inactive
same,Potency,CP211,inactive
same,Potency,CP215,inactive
same,Potency,CP217,inactive
same,Potency,CP237,inactive
same,Potency,CP238,inactive
CC1CCc2c(N3CCC(O)CC3)c(F)cc3c(=O)c(C(=O)O)cn1c23 (stereo not given),"activity, negative = inhibition",[1]; [2],-29.3%
same,"activity, negative = inhibition",[1]; [3],-19.8%
same,Potency,7G8,11.2 µM (active)
same,Potency,ATS95,inactive
same,Potency,C2A,inactive
same,Potency,CP192,inactive
same,Potency,CP194,inactive
same,Potency,CP201,inactive
same,Potency,CP211,inactive
CN1CCN(C2=Nc3cc(F)ccc3Cc3ccccc32)CC1,"activity, negative = inhibition",[1]; [2],-5.08%
same,"activity, negative = inhibition",[1]; [3],-0.186%
same,Potency,3D7,inactive
same,Potency,7G8,12.6 µM (active)
same,Potency,C2A,inactive
same,Potency,CP185,inactive
same,Potency,CP191,inactive
same,Potency,CP192,inactive
same,Potency,CP201,inactive
same,Potency,CP203,inactive
same,Potency,CP211,inactive
same,Potency,CP215,inactive
same,Potency,CP217,inactive
same,Potency,CP237,7.08 µM (active)
same,Potency,CP238,inactive
NCCNc1cccc2ccccc12,"activity, negative = inhibition",[1]; [2],-9.01%
same,"activity, negative = inhibition",[1]; [3],2.1%
same,Potency,3D7,inactive
same,Potency,AA1029,inactive
same,Potency,AS120,inactive
same,Potency,ATS189,inactive
same,Potency,ATS95,inactive
same,Potency,C2A,inactive
same,Potency,CP185,inactive
same,Potency,CP191,inactive
same,Potency,CP192,inactive
same,Potency,CP194,inactive
same,Potency,CP201,inactive
same,Potency,CP203,inactive
same,Potency,CP211,inactive
same,Potency,CP215,inactive
same,Potency,CP217,inactive
same,Potency,CP238,inactive
CC(C)=CCOc1ccc(/C=C/C(=O)c2ccc(OCC=C(C)C)cc2OCC(=O)O)cc1,"activity, negative = inhibition",[1]; [2],-9.12%
same,"activity, negative = inhibition",[1]; [3],-8.65%
same,Potency,3D7,inactive
same,Potency,AA1029,inactive
same,Potency,AS120,inactive
same,Potency,ATS189,inactive
same,Potency,ATS95,inactive
same,Potency,C2A,inactive
same,Potency,CP185,inactive
same,Potency,CP191,inactive
same,Potency,CP192,inactive
same,Potency,CP201,inactive
same,Potency,CP203,inactive
same,Potency,CP211,inactive
same,Potency,CP217,inactive
same,Potency,CP237,inactive
same,Potency,CP238,inactive
O=C(CCN1CCN2CCCC2C1)N1c2ccccc2Sc2ccc(Cl)cc21 (stereo not given),"activity, negative = inhibition",[1]; [2],-26.8%
same,"activity, negative = inhibition",[1]; [3],-9.82%
same,Potency,7G8,8.91 µM (active)
same,Potency,CP185,inactive
same,Potency,CP192,inactive
same,Potency,CP194,inactive
same,Potency,CP201,inactive
same,Potency,CP203,inactive
same,Potency,CP211,inactive
CN(C)C(=O)Nc1ccc(Cl)c(Cl)c1,"activity, negative = inhibition",[1]; [2],-1.54%
same,"activity, negative = inhibition",[1]; [3],-6.86%
same,Potency,ATS189,inactive
same,Potency,ATS95,inactive
same,Potency,CP185,inactive
same,Potency,CP192,inactive
C=CCN1CCc2nc(N)sc2CC1,"activity, negative = inhibition",[1]; [2],-6.7%
same,"activity, negative = inhibition",[1]; [3],2.41%
same,Potency,3D7,inactive
same,Potency,AA1029,inactive
same,Potency,AS120,inactive
same,Potency,ATS189,inactive
same,Potency,ATS95,inactive
same,Potency,C2A,inactive
same,Potency,CP185,inactive
same,Potency,CP191,inactive
same,Potency,CP192,inactive
same,Potency,CP194,inactive
same,Potency,CP201,inactive
same,Potency,CP203,inactive
same,Potency,CP211,inactive
same,Potency,CP215,inactive
same,Potency,CP217,inactive
same,Potency,CP237,inactive
same,Potency,CP238,inactive
Cl/C(=C\n1cncn1)c1ccc(Cl)cc1Cl,"activity, negative = inhibition",[1]; [2],10.9%
same,"activity, negative = inhibition",[1]; [3],7.76%
same,Potency,3D7,inactive
same,Potency,AA1029,inactive
same,Potency,AS120,inactive
same,Potency,ATS189,inactive
same,Potency,ATS95,inactive
same,Potency,C2A,inactive
same,Potency,CP185,inactive
same,Potency,CP191,inactive
same,Potency,CP192,inactive
same,Potency,CP194,inactive
same,Potency,CP201,inactive
same,Potency,CP203,inactive
same,Potency,CP211,inactive
same,Potency,CP215,inactive
same,Potency,CP217,inactive
same,Potency,CP237,inactive
same,Potency,CP238,inactive
NS(=O)(=O)Cc1noc2ccccc12,"activity, negative = inhibition",[1]; [2],6.43%
same,"activity, negative = inhibition",[1]; [3],4.66%
same,Potency,3D7,inactive
same,Potency,AA1029,inactive
same,Potency,AS120,inactive
same,Potency,ATS189,inactive
same,Potency,ATS95,inactive
same,Potency,C2A,inactive
same,Potency,CP185,inactive
same,Potency,CP191,inactive
same,Potency,CP192,inactive
same,Potency,CP194,inactive
same,Potency,CP201,inactive
same,Potency,CP203,inactive
same,Potency,CP211,inactive
same,Potency,CP215,inactive
same,Potency,CP217,inactive
same,Potency,CP237,inactive
same,Potency,CP238,inactive
O=C1C(O)=C(O)C(=O)C(O)=C1O,"activity, negative = inhibition",[1]; [2],5.3%
same,"activity, negative = inhibition",[1]; [3],12.3%
same,Potency,AA1029,inactive
same,Potency,AS120,inactive
same,Potency,ATS189,inactive
same,Potency,ATS95,inactive
same,Potency,C2A,inactive
same,Potency,CP185,inactive
same,Potency,CP191,inactive
same,Potency,CP192,inactive
same,Potency,CP194,inactive
same,Potency,CP201,inactive
same,Potency,CP203,inactive
same,Potency,CP211,inactive
same,Potency,CP215,inactive
same,Potency,CP217,inactive
same,Potency,CP237,inactive
same,Potency,CP238,inactive
